Laboratory results published in PubChem BioAssay (NCATS).
Records with an inconclusive call do not appear. Active and inactive are the calls of the source. Calls come from the whole dose curve; as a rule, active = well fitted inhibition curve with a large enough effect; inconclusive = small, poorly fitted or top-dose-only effect; inactive = flat fitted curve, though single readings scatter.

Assays:
[1] = system: CRL-7250; test: Cytotoxic Profiling of Annotated Libraries Using Quantitative High-Throughput Screening (AID 1296008); conditions: Five cell lines viability, CellTiter-Glo ATP luminescence, 48-72 h; max response: hits give low values; for max response: % is set by controls: 0 for no effect and ±100 for the full control effect
Summary of the method: (§1)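 Compounds were pin-transferred onto cells and incubated 48 or 72 hr at 37 degree Celsius, 95% humidity. CellTiter-Glo was added, plates sat 10 min at room temperature, then ATP-coupled luminescence was imaged as the viability read-out.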

[2] = system: HEK293; test: as above; conditions: Five cell lines viability, CellTiter-Glo ATP luminescence, 48-72 h; max response: hits give low values
Summary of the method: as §1

[3] = system: NIH3T3; test: as above; conditions: Five cell lines viability, CellTiter-Glo ATP luminescence, 48-72 h; max response: hits give low values
Summary of the method: as §1

[4] = system: MCC-13; test: qHTS assay to identify novel small-molecules to repurpose for Merkel cell carcinoma treatment (AID 1296009); conditions: MCC and control cell lines, CellTiter-Glo viability, 72 h; series mostly up to 46 µM
Summary of the method: (§2)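 Viability readout: ATP luminescence (CellTiter-Glo) after 72 hr drug exposure at 37 degree celsius. Dose-response format was 8 points for NPC and 11 points for MIPE; data normalized to in-plate controls.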

[5] = system: MCC-26; test: as above; conditions: MCC and control cell lines, CellTiter-Glo viability, 72 h; series mostly up to 46 µM
Summary of the method: as §2

[6] = system: HaCat; test: Cytotoxic Profiling of Annotated Libraries Using Quantitative High-Throughput Screening (AID 1296008); conditions: Five cell lines viability, CellTiter-Glo ATP luminescence, 48-72 h; max response: hits give low values; for max response: % is set by controls: 0 for no effect and ±100 for the full control effect
Summary of the method: as §1

[7] = system: KB-3-1; test: as above; conditions: Five cell lines viability, CellTiter-Glo ATP luminescence, 48-72 h; max response: hits give low values
Summary of the method: as §1

[8] = system: W2; test: qHTS profiling for inhibitors of Plasmodium falciparum proliferation (AID 504749); conditions: P. falciparum in erythrocytes, SYBR Green DNA, 72 h; series mostly up to 28.7 µM
Summary of the method: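 Quantitative HTS: compounds pinned into medium, infected erythrocytes added (0.3% parasitemia, 2.5% hematocrit), 72 h culture at 37 C under 5% CO2. Saponin/Triton lysis with SYBR Green I, overnight RT, then fluorescence read.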

[9] = system: HEK293T; test: qHTS assay to identify novel small-molecules to repurpose for Merkel cell carcinoma treatment (AID 1296009); conditions: MCC and control cell lines, CellTiter-Glo viability, 72 h; at 44.8 µM (top of the series) unless noted
Summary of the method: as §2

[10] = system: HACAT; test: as above; conditions: MCC and control cell lines, CellTiter-Glo viability, 72 h; at 44.8 µM (top of the series) unless noted
Summary of the method: as §2
Note: nearly all actives have a fitted effect of over 60% in size.
Potency is the fitted concentration of half-maximal effect.

CC(C)(C)NCC(O)COc1ccccc1OCC1CCCO1 (stereo not drawn)
inactive: max response [1] -2.81% | max response [2] -1.05% | outcome [3] | Potency [4] | Potency [5]

CC(C)(C)C1CCC(CC2=C(O)c3ccccc3C(=O)C2=O)CC1 (stereo not drawn)
inactive: max response [1] -5.3% | max response [2] 0.617% | max response [6] -2.75% | max response [3] -2.94% | Potency [4] | Potency [5]

CC(=O)Oc1ccc(C2(c3ccc(OC(C)=O)cc3)Oc3ccccc3NC2=O)cc1
active: Potency [1] 8.41 µM | Potency [2] 7.5 µM | Potency [7] 18.4 µM

Nc1ccc2cc3ccc(N)cc3nc2c1
active: Potency [8] 7.57 µM | Potency [1] 7.5 µM | Potency [2] 2.37 µM | Potency [6] 3.76 µM | Potency [4] 13.3 µM

CNC(=O)c1cnn(-c2nc(N)c3ncn([C@@H]4O[C@H](CO)[C@@H](O)[C@H]4O)c3n2)c1
inactive: max response [1] -10.9% | outcome [2] | max response [3] -3.79% | outcome [9] | Potency [4] | Potency [5]

c1ccc2occc2c1
inactive: max response [1] -10.5% | max response [2] -7.13% | max response [7] -9.71% | max response [3] -3.85% | Potency [4] | Potency [5]

Nc1ncnc2c1ncn2Cc1c(F)cccc1Cl
inactive: max response [1] -8.42% | outcome [2] | outcome [3] | outcome [9] | Potency [4] | Potency [5]

CCCCCOc1ccccc1/C(=C\SC)n1ccnc1
active: Potency [2] 26.6 µM
inactive: max response [1] -4.59% | max response [3] -29.1% | Potency [4] | Potency [5]

O=C(Nc1ccc(S(=O)(=O)N2CCOCC2)cc1)c1cc(Cl)ccc1NS(=O)(=O)c1ccc(Cl)s1
inactive: max response [1] -9.47% | outcome [2] | max response [7] -23.1% | outcome [3] | outcome [9] | Potency [4] | Potency [5]

CCOC(=O)C(=O)c1csc(NC=O)n1
inactive: max response [1] -5.63% | max response [2] 3.1% | max response [6] 4.32% | max response [3] 0.793% | Potency [4] | Potency [5]

CC(C)C[C@@H]1[C@H](c2ccccc2)OC(=O)N1CCCN1CCCCCC1
active: Potency [2] 23.7 µM
inactive: max response [1] -2.82% | max response [6] -13.9% | max response [3] -3.61% | Potency [4] | Potency [5]

NS(=O)(=O)c1cc2c(cc1Cl)CN(C1CCCCC1)C2=O
inactive: max response [1] -6.27% | outcome [2] | max response [3] 4.87% | outcome [9] | Potency [4] | Potency [5]

CN1[C@@H]2CC[C@H]1CC(NC(=O)n1c(=O)[nH]c3ccccc31)C2 (stereo partly drawn)
inactive: max response [1] -3.19% | max response [2] -4.57% | max response [7] -6.43% | max response [3] 1.08% | Potency [4] | Potency [5]

CCOC(=O)c1ccc(O)c(O)c1
inactive: max response [1] 2.32% | outcome [2] | max response [6] -0.432% | outcome [9] | Potency [5]

CCC1=C[C@@H]2CN(C1)Cc1c([nH]c3ccccc13)[C@@](C(=O)OC)(c1cc3c(cc1OC)N(C)[C@H]1[C@@](O)(C(=O)OC)[C@H](OC(C)=O)[C@]4(CC)C=CCN5CC[C@]31[C@@H]54)C2
inactive: outcome [6] | outcome [10]
active: Potency [1] 0.0422 µM | Potency [2] 0.0084 µM

CCOC(=O)c1ccc(OCCN2C[C@H](O)[C@@H](O)[C@H](O)[C@H]2CO)cc1
inactive: max response [1] -7.54% | max response [2] -10.3% | max response [6] -6.67% | max response [3] -0.529% | Potency [4] | Potency [5]

CCN1CCCC1CN (stereo not drawn)
inactive: max response [1] 3.84% | outcome [2] | max response [3] -1.87% | outcome [9] | Potency [4] | Potency [5]

O=c1[nH]sc2cc(Cl)ccc12
active: Potency [4] 6.68 µM
inactive: max response [1] -108% | max response [2] -119% | max response [3] -92.7%

CNC[C@H](O)[C@@H](O)[C@H](O)[C@H](O)CO
inactive: max response [1] -2.73% | max response [2] -0.47% | max response [6] -3.04% | max response [3] 1.64% | Potency [4] | Potency [5]

CCCCCCCCCCCCCCCCCCNC(=O)OC1CCN(C(=O)OC[C@H](COC(=O)N(Cc2cccc[n+]2CC)C(=O)c2ccccc2OC)OC)CC1
active: Potency [1] 8.41 µM | Potency [2] 7.5 µM | Potency [7] 6.51 µM

CCOC(=O)C(=O)CCCCCCl
inactive: outcome [1] | max response [2] -7.06% | max response [6] -12.5% | outcome [3] | Potency [4] | Potency [5]

CN(C)C(=O)CNC(=O)Cc1ccccc1
inactive: max response [1] -7.63% | max response [2] -9.26% | max response [3] -5.07% | Potency [4] | Potency [5]
